Records with an inconclusive call do not appear. Activity calls are given as the source filed them. Calls follow the shape of the dose curve; as a rule, active = well fitted curve in the direction sought with a large enough effect; inconclusive = small, poorly fitted or top-dose-only effect, or another doubt; inactive = no such curve, though single readings can be large; an effect the other way counts as inactive or inconclusive.
Experiments:
PA-1 = assay: Primary qHTS to identify gynecologic anti-cancer compounds using libraries of approved drugs and bioactive compounds (AID 1345084); details: Gynecologic cancer cell panel viability, ATPlite luminescence, 48 h; series mostly up to 57.5 µM; also: nearly all actives have a fitted effect of over 55% in size
In short: (§1)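 ATP-based viability (ATPlite), 1,000 cells/well, 16 h pre-incubation, 48 h compound at 37 C, 5% CO2, 15 min RT before read.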

SKOV3 = assay: as above; details: Gynecologic cancer cell panel viability, ATPlite luminescence, 48 h; series mostly up to 57.5 µM
In short: as §1

Tov-21-G = assay: as above; details: Gynecologic cancer cell panel viability, ATPlite luminescence, 48 h; series mostly up to 57.5 µM
In short: as §1

Tov112D = assay: as above; details: Gynecologic cancer cell panel viability, ATPlite luminescence, 48 h; series mostly up to 57.5 µM
In short: as §1

[1] = Drug repurposing screens with cells derived from glioblastoma tumor samples (AID 1345199); details: GBM patient neurospheres viability, ATP luminescence, 48 h; also: nearly all actives have a fitted effect of over 40% in size
In short: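 Four patient lines of CD133+ GBM neurospheres were screened at several concentrations; hits were retested in those lines plus three slower-growing GBM lines, using 48-hour treatment and ATP-based viability.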

[2] = at 108 µM (top of the series), tumour line B
[3] = at 108 µM (top of the series), tumour line D
[4] = at 45.9 µM (top of the series), tumour line B
[5] = at 45.9 µM (top of the series), tumour line D
[6] = at 21.2 µM (top of the series), tumour line B
[7] = at 21.2 µM (top of the series), tumour line D
[8] = at 91.6 µM (top of the series), tumour line B
[9] = at 91.6 µM (top of the series), tumour line D
% is scaled to controls: 0 for no effect and ±100 for the full control effect; potency is read from the fitted curve at half-maximal effect.

CCC(CC)(CNC(=O)CCCO)c1cccc(OC)c1
inactive: Potency (PA-1) | outcome (SKOV3) | Potency (Tov-21-G) | Potency (Tov112D)

CCN[C@@H](C)Cc1ccccc1
inactive: Potency (PA-1) | outcome (SKOV3) | Potency (Tov-21-G) | Potency (Tov112D) | activity, negative = cell killing [1, 2] -6.22% | activity, negative = cell killing [1, 3] -20.9%

C[C@]12CC[C@H]3[C@@H](CCC4=CC(=O)CC[C@@H]43)[C@@H]1CC[C@@H]2OC(=O)CCC1CCCCC1
inactive: Potency (PA-1) | outcome (SKOV3) | Potency (Tov-21-G) | Potency (Tov112D)

CC(=O)C1CCOC1=O (centres undefined)
inactive: Potency (PA-1) | outcome (SKOV3) | Potency (Tov-21-G) | Potency (Tov112D)

Clc1cccc(SC2CCNCC2)n1
inactive: Potency (PA-1) | outcome (SKOV3) | Potency (Tov-21-G) | Potency (Tov112D)

c1ccc(N2CCNCC2)cc1
inactive: Potency (PA-1) | outcome (SKOV3) | Potency (Tov-21-G) | Potency (Tov112D)

C[C@]12CC[C@H]3[C@@H](CCC4=CC(=O)CC[C@@H]43)[C@@H]1CC[C@@H]2OC(=O)CCc1ccco1
active: Potency (PA-1) 25.1 µM
inactive: outcome (SKOV3) | Potency (Tov-21-G) | Potency (Tov112D)

ClCCN1CCCC1
inactive: Potency (PA-1) | outcome (SKOV3) | Potency (Tov-21-G) | Potency (Tov112D)

C#CC(O)(C=CCl)CC (centres undefined)
inactive: Potency (PA-1) | outcome (SKOV3) | Potency (Tov-21-G) | Potency (Tov112D)

C=C(C)[C@H]1CN[C@H](C(=O)O)[C@H]1CC(=O)O
inactive: Potency (PA-1) | outcome (SKOV3) | Potency (Tov-21-G) | Potency (Tov112D) | activity, negative = cell killing [1, 4] -14.8% | activity, negative = cell killing [1, 5] -15.4%

CC(Cc1ccccc1)N(C)Cc1ccco1 (centres undefined)
inactive: Potency (PA-1) | outcome (SKOV3) | Potency (Tov-21-G) | Potency (Tov112D)

Clc1ccccc1N1CCNCC1
inactive: Potency (PA-1) | outcome (SKOV3) | Potency (Tov-21-G) | Potency (Tov112D)

COc1c2c(cc3c1OCO3)CCN(C)C2
inactive: Potency (PA-1) | outcome (SKOV3) | Potency (Tov-21-G) | Potency (Tov112D) | activity, negative = cell killing [1, 6] -1.01% | activity, negative = cell killing [1, 7] -13.1%

CC(C)(N)Cc1ccccc1Cl
inactive: Potency (PA-1) | outcome (SKOV3) | Potency (Tov-21-G) | Potency (Tov112D)

CCN[C@@H](C)Cc1cccc(C(F)(F)F)c1
inactive: Potency (PA-1) | outcome (SKOV3) | Potency (Tov-21-G) | Potency (Tov112D) | activity, negative = cell killing [1, 8] 2.77% | activity, negative = cell killing [1, 9] -1.09%

C=CCC1([C@H](C)CCC)C(=O)NC(=O)NC1=O
inactive: Potency (PA-1) | outcome (SKOV3) | Potency (Tov-21-G) | Potency (Tov112D) | activity, negative = cell killing [1, 8] -8.55% | activity, negative = cell killing [1, 9] -0.262%

O=c1[nH]c2ccccc2n1C1CCNCC1
inactive: Potency (PA-1) | outcome (SKOV3) | Potency (Tov-21-G) | Potency (Tov112D)

C[C@]12CC[C@H]3[C@@H](CC[C@@]45O[C@H]4C(O)=C(C#N)C[C@]35C)[C@H]1CC[C@H]2O
inactive: Potency (PA-1) | outcome (SKOV3) | Potency (Tov-21-G) | Potency (Tov112D)

O=C1CN=C(c2ccccc2)c2cc([N+](=O)[O-])ccc2N1
inactive: Potency (PA-1) | outcome (SKOV3) | Potency (Tov-21-G) | Potency (Tov112D) | activity, negative = cell killing [1, 4] -7.18% | activity, negative = cell killing [1, 5] -17.8%

C[C@@H]1CC2=CC(=O)CC[C@@H]2[C@H]2CC[C@@]3(C)[C@@H](CC[C@]3(C)O)[C@@H]21
inactive: Potency (PA-1) | outcome (SKOV3) | Potency (Tov-21-G) | Potency (Tov112D)

CC[N+]1(CC)CCC(OC(=O)C(O)(c2ccccc2)c2ccccc2)C1 (centres undefined)
inactive: Potency (PA-1) | outcome (SKOV3) | Potency (Tov-21-G) | Potency (Tov112D)

COc1cc(CCN)cc(OC)c1OC
inactive: Potency (PA-1) | outcome (SKOV3) | Potency (Tov-21-G) | Potency (Tov112D) | activity, negative = cell killing [1, 2] -15.3% | activity, negative = cell killing [1, 3] 5.13%

O=C(CCCN1CCC2(CC1)C(=O)NCN2c1ccccc1)c1ccc(F)cc1
inactive: Potency (PA-1) | outcome (SKOV3) | Potency (Tov-21-G) | Potency (Tov112D)
active: Potency ([1]; tumour line A) 2.24 µM | Potency ([1]; tumour line D) 12.6 µM

CC(NC(C)(C)C)C(=O)c1cccc(Cl)c1 (centres undefined)
inactive: Potency (PA-1) | outcome (SKOV3) | Potency (Tov-21-G) | Potency (Tov112D) | activity, negative = cell killing [1, 4] -9.74% | activity, negative = cell killing [1, 5] 3.9%

C=CCC1(C(C)CC)C(=O)NC(=O)NC1=O (centres undefined)
inactive: Potency (PA-1) | outcome (SKOV3) | Potency (Tov-21-G) | Potency (Tov112D)

CCCOC(=O)c1cncn1C(C)c1ccccc1 (centres undefined)
inactive: Potency (PA-1) | outcome (SKOV3) | Potency (Tov-21-G) | Potency (Tov112D)

O=c1oc2ccccc2c(O)c1Cc1c(O)c2ccccc2oc1=O
inactive: Potency (PA-1) | outcome (SKOV3) | Potency (Tov-21-G) | Potency (Tov112D) | activity, negative = cell killing [1, 6] -21.7% | activity, negative = cell killing [1, 7] -20.9% | activity, negative = cell killing ([1]; at 21.3 µM (top of the series), tumour line A) -20.4%

CCN(CC)CCc1c[nH]c2ccccc12
inactive: Potency (PA-1) | outcome (SKOV3) | Potency (Tov-21-G) | Potency (Tov112D) | activity, negative = cell killing [1, 2] -10.6% | activity, negative = cell killing [1, 3] -16.4%
active: Potency ([1]; tumour line A) 63.1 µM

CC(C)(C)NCC(O)c1cc(Cl)c(N)c(C(F)(F)F)c1 (centres undefined)
inactive: Potency (PA-1) | outcome (SKOV3) | Potency (Tov-21-G) | Potency (Tov112D) | activity, negative = cell killing [1, 4] -7.42% | activity, negative = cell killing [1, 5] -9.1%

O=C1OC(CCN2CCCCC2)OC1(c1ccccc1)c1ccccc1 (centres undefined)
inactive: Potency (PA-1) | outcome (SKOV3) | Potency (Tov-21-G) | Potency (Tov112D)

C[C@]12Cc3cn[nH]c3C[C@@H]1CC[C@@H]1[C@@H]2CC[C@@]2(C)[C@H]1CC[C@]2(C)O
inactive: Potency (PA-1) | outcome (SKOV3) | Potency (Tov-21-G) | Potency (Tov112D)

CC(C(=O)c1ccccc1)N(C)C (centres undefined)
inactive: Potency (PA-1) | outcome (SKOV3) | Potency (Tov-21-G) | Potency (Tov112D)

CC(C)N(CCC(C(N)=O)(c1ccccc1)c1ccccn1)C(C)C (centres undefined)
inactive: Potency (PA-1) | outcome (SKOV3) | Potency (Tov-21-G) | Potency (Tov112D) | activity, negative = cell killing [1, 4] -20.9% | activity, negative = cell killing [1, 5] 4.58%

CCC(C)C(C)(COC(N)=O)COC(N)=O (centres undefined)
inactive: Potency (PA-1) | outcome (SKOV3) | Potency (Tov-21-G) | Potency (Tov112D)

— PubChem BioAssay (NCATS)
